Measured values reported in PubChem BioAssay.
For some of these results: Measured potencies and affinities stand elsewhere. The source made the active and inactive calls.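 How the source made its calls, unless noted: active means calcium signal ratio cut to more than 3 SD under the fully stimulated control mean yet still positive, in both repeats and the primary screen; inactive means the rest.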

Columns and labels:
[1] = tested on: TRPC4 beta (transient receptor potential cation channel C4), mouse; experiment: TRPC4 cation channel opening, retest – cell-based, Fluo4 calcium, HEK293 TRPC4beta/mu-opioid, duplicates, 10 µM, confirmation (AID 2426;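 active means fluorescence ratio normalized to control raised more than 50% in primary screen plus both repeat runs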); conditions: Fluo4 calcium fluorescence, at 10 µM; active compounds read high
[2] = tested on: transient receptor potential cation channel C4 beta (TRPC4), mouse; experiment: TRPC4 cation channel opening, second retest – cell-based, second round, Fluo4, HEK293 TRPC4beta/mu-opioid, 1 µM, confirmation (AID 2461;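 active means primary screen active and over 50% activation in each of two duplicate runs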); conditions: Fluo4 calcium fluorescence, at 1 µM; active compounds read high
[3] = tested on: TRPC4 (transient receptor potential cation channel C4 beta), mouse; experiment: potentiation of DAMGO EC20 TRPC4 response – cell-based, second round, Fluo-4, HEK293 TRPC4beta/mu-opioid, 1 µM, confirmation (AID 2554;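 active means primary screen hit whose fluorescence ratio, in both repeats, exceeds the weak agonist control mean by 3 SD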); conditions: DAMGO EC20, Fluo-4 calcium flux, at 1 µM; active compounds read high
[4] = tested on: TRPC4 beta (transient receptor potential cation channel C4), mouse; experiment: potentiation of DAMGO EC20 TRPC4 response – cell-based, Fluo-4, HEK293 TRPC4beta/mu-opioid, confirmation (AID 2555;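 active means primary screen hit whose calcium fluorescence ratio, in both repeats, exceeds the weak agonist control mean by 3 SD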); conditions: DAMGO EC20, Fluo-4 calcium flux, at 10 µM; active compounds read high
[5] = molecular target: Short transient receptor potential channel 4 (Mus musculus) (UniProt Q9QUQ5); experiment: blockers of DAMGO-evoked TRPC4 calcium flux – cell-based, Fluo4, HEK293 TRPC4beta/mu-opioid, confirmation (AID 2636;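 active means calcium signal cut by more than 3 SD below the full-agonist control yet still positive, in both repeats and the earlier primary screen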); conditions: at 10 µM; active compounds read high
Chain of Short transient receptor potential channel 4 (Mus musculus) (Q9QUQ5 whole entry, looked up): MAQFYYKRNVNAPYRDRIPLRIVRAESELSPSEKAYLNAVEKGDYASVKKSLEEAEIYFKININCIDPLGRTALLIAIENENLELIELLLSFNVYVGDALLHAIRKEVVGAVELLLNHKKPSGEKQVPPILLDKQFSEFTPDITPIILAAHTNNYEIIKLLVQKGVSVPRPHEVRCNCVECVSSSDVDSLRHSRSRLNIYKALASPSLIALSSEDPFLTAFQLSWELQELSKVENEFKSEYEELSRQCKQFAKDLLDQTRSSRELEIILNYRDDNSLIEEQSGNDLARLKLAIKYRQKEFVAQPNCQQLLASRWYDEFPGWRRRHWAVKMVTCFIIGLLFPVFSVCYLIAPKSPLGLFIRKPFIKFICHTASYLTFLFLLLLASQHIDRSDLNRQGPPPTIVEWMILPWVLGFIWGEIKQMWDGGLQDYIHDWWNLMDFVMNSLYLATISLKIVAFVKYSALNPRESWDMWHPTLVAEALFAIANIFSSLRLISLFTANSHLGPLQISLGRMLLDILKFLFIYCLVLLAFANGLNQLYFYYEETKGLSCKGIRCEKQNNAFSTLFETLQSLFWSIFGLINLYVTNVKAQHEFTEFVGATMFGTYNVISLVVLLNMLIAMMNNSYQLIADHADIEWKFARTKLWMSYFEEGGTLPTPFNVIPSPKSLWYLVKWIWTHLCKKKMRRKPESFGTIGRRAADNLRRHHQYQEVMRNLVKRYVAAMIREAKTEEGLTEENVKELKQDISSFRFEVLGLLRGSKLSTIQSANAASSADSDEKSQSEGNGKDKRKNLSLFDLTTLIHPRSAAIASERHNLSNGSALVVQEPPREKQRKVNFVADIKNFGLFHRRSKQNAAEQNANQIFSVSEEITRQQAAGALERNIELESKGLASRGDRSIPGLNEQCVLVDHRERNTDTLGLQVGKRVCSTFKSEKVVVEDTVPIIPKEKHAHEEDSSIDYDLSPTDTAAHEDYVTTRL

[6] = molecular target: Short transient receptor potential channel 4 (Mus musculus) (UniProt Q9QUQ5); experiment: blockers of DAMGO-evoked TRPC4 calcium flux – cell-based, second round, Fluo4, HEK293 TRPC4beta/mu-opioid, 1 µM, confirmation (AID 2637); conditions: at 1 µM; active compounds read high;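 on inhibition: percent of integrated ratio relative to wells lacking test compound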
[7] = molecular target: Short transient receptor potential channel 4 (Mus musculus) (UniProt Q9QUQ5); experiment: calcium entry via TRPC4 opening agents – cell-based, HEK293 TRPC4/mu-opioid, Fluo-4 calcium, dose response (AID 434937;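 active means primary screen activator hit with a dose response curve and TRPC4 channel activation at any tested dose; inactive means no activation, no dose response, or not a primary hit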)
[8] = molecular target: Short transient receptor potential channel 4 (Mus musculus) (UniProt Q9QUQ5); experiment: potentiation of DAMGO-evoked TRPC4 calcium signal – cell-based, HEK293 TRPC4/mu-opioid, Fluo-4 calcium, EC20 DAMGO, dose response (AID 434941;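 active means earlier screen potentiator hit that boosts the TRPC4 ion channel at some dose, with a dose response; inactive means no potentiation, no dose response, or not a prior hit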;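 further: calcium entry triggered by an EC20 dose of DAMGO at the co-expressed mu-opioid receptor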)
[9] = molecular target: Short transient receptor potential channel 6 (Mus musculus) (UniProt Q61143); experiment: TRPC6 blockade by TRPC4 inhibitor hits – cell-based, HEK293, membrane potential dye, duplicate, selectivity assay for TRPC4 inhibitor project, confirmation (AID 434948;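 active means active in primary screen and both duplicates, each dropping signal beyond three positive-control SD with fluorescence still positive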); conditions: HEK293 TRPC6, membrane potential dye fluorescence, at 10 µM, stimulated with maximal-effect acetylcholine; active compounds read high
Chain of Short transient receptor potential channel 6 (Mus musculus) (Q61143 whole entry, looked up): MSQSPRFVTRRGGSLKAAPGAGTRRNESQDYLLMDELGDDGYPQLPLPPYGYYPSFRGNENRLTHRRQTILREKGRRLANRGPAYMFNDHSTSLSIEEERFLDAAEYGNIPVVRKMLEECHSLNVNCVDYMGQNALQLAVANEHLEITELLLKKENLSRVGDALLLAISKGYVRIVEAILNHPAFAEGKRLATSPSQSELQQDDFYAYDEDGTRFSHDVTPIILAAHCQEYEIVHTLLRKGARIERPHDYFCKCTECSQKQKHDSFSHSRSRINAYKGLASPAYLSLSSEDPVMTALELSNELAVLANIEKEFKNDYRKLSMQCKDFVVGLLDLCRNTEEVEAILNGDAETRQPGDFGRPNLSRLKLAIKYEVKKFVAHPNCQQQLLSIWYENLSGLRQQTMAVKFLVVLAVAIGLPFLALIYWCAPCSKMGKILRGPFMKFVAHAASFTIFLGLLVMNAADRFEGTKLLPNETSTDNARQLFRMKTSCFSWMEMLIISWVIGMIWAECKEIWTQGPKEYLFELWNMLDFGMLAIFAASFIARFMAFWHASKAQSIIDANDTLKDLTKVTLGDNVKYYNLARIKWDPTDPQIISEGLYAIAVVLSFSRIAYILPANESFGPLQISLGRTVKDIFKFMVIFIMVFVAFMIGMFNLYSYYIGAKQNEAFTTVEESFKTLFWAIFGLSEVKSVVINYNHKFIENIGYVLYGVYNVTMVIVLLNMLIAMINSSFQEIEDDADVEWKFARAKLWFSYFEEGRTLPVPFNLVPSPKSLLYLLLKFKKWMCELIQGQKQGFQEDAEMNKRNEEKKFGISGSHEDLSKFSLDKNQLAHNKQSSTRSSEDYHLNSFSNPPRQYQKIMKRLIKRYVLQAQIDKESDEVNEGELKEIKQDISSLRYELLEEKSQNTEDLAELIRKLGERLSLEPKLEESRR

[10] = molecular target: Short transient receptor potential channel 6 (Mus musculus) (UniProt Q61143); experiment: TRPC6 opening by TRPC4 activator hits – cell-based, HEK293, membrane potential dye, duplicate, selectivity assay for TRPC4 activator project, confirmation (AID 434950;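 active means membrane potential signal rise above negative control mean plus 3 SD in both duplicates, also active in the earlier TRPC4 screen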); conditions: HEK293 TRPC6, membrane potential fluorescence, at 10 µM; activation: active compounds read high; outcome: activation
[11] = molecular target: Short transient receptor potential channel 6 (Mus musculus) (UniProt Q61143); experiment: positive modulators of mouse TRPC6 channel – HEK293 cells, membrane potential dye, duplicate, selectivity assay for TRPC4 potentiator project, confirmation (AID 434952;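 active means compound raising the membrane signal above positive-control mean plus 3 SD in both repeats, and a primary screen hit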); conditions: HEK293 TRPC6, membrane potential dye fluorescence, at 10 µM, maximal acetylcholine added after compound; active compounds read high
[12] = molecular target: Short transient receptor potential channel 4 (Mus musculus) (UniProt Q9QUQ5); experiment: calcium flux activators in TRPC4/5HT1a cells, counter-screen for TRPC4 activator project, cell-based, second counter screen, HEK293 TRPC4/5HT1a, Fluo-4 (AID 434977;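 active means calcium signal rise above buffer-control mean plus 5 SD in both duplicates, and also a hit in the primary screen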); conditions: Fluo-4 calcium flux, at 10 µM; active compounds read high
[13] = serotonin-gated TRPC4 signal block – cell-based, second counter screen, HEK293 TRPC4/5HT1a, Fluo-4, counter-screen for TRPC4 inhibitor project, confirmation (AID 434978;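 active means primary screen active whose calcium signal fell more than 3 SD beyond the full-serotonin control mean in both duplicate plates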;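 on outcome: serotonin given first at submaximal then at maximal dose after compound preincubation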); conditions: Fluo-4 calcium flux, at 10 µM, serotonin added to trigger calcium flux; active compounds read high
[14] = tested on: TRPC4 (mouse), co-expressed with 5HT1a in HEK293; experiment: enhancement of serotonin-evoked TRPC4 response – cell-based, second counter screen, HEK293 TRPC4/5HT1a, Fluo-4, counter-screen for TRPC4 potentiator project, confirmation (AID 434979;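 active means signal rise over 3 SD above mean of control wells given weak agonist, in both repeats and first screen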); conditions: Fluo-4 calcium flux, at 10 µM, serotonin added at its EC20 dose; active compounds read high
[15] = nonspecific calcium rise without TRPC4 – cell-based, HEK293 mu-opioid receptor line, counter-screen for TRPC4 activator project, confirmation (AID 449723;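 active means hit in primary screen, with calcium signal over 5 SD above buffer well mean in both duplicates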;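 further: counter screen cells carry the mu-opioid receptor alone and lack TRPC4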); conditions: HEK293 mu-opioid cells, Fluo-4 calcium fluorescence, at 10 µM; active compounds read high
[16] = nonspecific potentiation of DAMGO calcium response – cell-based, HEK293 mu-opioid receptor line, counter-screen for TRPC4 allosteric potentiator project, confirmation (AID 449724;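 active means calcium signal rise more than 3 SD above the low-dose agonist control mean, in both duplicate plates and the primary screen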); conditions: HEK293 mu-opioid receptor cells, Fluo-4 calcium flux, at 10 µM, compound added before EC20 DAMGO stimulus; active compounds read high

SMILES | outcome [1] | outcome [2] | outcome [3] | outcome [4] | inhibition [5] | inhibition [6] | outcome [7] | outcome [8] | outcome [9] | outcome [10] | outcome [11] | outcome [12] | inhibition [13] | outcome [14] | outcome [15] | outcome [16] | outcome [6] | outcome [13] | inhibition [9] | outcome [5]
CC(C)=CCCC(C)CN1CCC(n2nccc2NC(=O)C2CCCC2)CC1 (stereo unspecified) | inactive | inactive | inactive | inactive | 99% (active) | 63% (active) | inactive | inactive | inactive | inactive | inactive | inactive | 38% (active) | inactive | inactive | inactive |  |  |  | 
CCOC(=O)C1(CCOc2ccccc2)CCN(Cc2cccs2)CC1 | inactive | inactive | inactive | inactive | 80% (active) |  | inactive | inactive | inactive | inactive | inactive | inactive |  | inactive | inactive | inactive | inactive | inactive |  | 
CCOC(=O)c1c(N)sc(C(O)(C(F)(F)F)C(F)(F)F)c1-c1ccccc1 | inactive | inactive | inactive | inactive | 66% (active) |  | inactive | inactive | inactive | inactive | inactive | inactive | 36.8% (active) | inactive | inactive | inactive | inactive |  |  | 
CC(=O)N1CCN(c2ccccc2NC(=O)c2cccs2)CC1 | inactive | inactive | inactive | inactive | 76% (active) | 43% (active) | inactive | inactive | inactive | inactive | inactive | inactive |  | inactive | inactive | inactive |  | inactive |  | 
COC(=O)c1ccc(Nc2cc(C)nc3ccccc23)cc1 | inactive | inactive | inactive | inactive | 98% (active) |  | inactive | inactive |  | inactive | inactive | inactive | 19.9% (active) | inactive | inactive | inactive | inactive |  | 50% (active) | 
O=C(Cc1ccccc1)Nc1ccccc1Sc1ccccc1 | inactive | inactive | inactive | inactive | 86% (active) |  | inactive | inactive | inactive | inactive | inactive | inactive | 40.9% (active) | inactive | inactive | inactive | inactive |  |  | 
CCCCCCCNC(=O)COc1ccc2c(c1)C(=O)CC(C)(C)O2 | inactive | inactive | inactive | inactive | 81% (active) | 46% (active) | inactive | inactive | inactive | inactive | inactive | inactive | 24.7% (active) | inactive | inactive | inactive |  |  |  | 
C=CCSc1nnc2n(-c3ccccc3OC)c(=O)c3c4c(sc3n12)CCC4 | inactive | inactive | inactive | inactive | 58% (active) |  | inactive | inactive | inactive | inactive | inactive | inactive | 29.1% (active) | inactive | inactive | inactive | inactive |  |  | 
CCCCNCC1C(Oc2ccc(Cl)cc2)C(=O)N1c1ccccc1C (stereo unspecified) | inactive | inactive | inactive | inactive |  |  | inactive | inactive | inactive | inactive | inactive | inactive |  | inactive | inactive | inactive | inactive | inactive |  | inactive
CCCCOc1ccc(CSCCN=C(N)N)cc1 | inactive | inactive | inactive | inactive | 88% (active) | 42% (active) | inactive | inactive | inactive | inactive | inactive | inactive | 40.1% (active) | inactive | inactive | inactive |  |  |  | 
Cc1[nH]n(C)c(=O)c1C(=O)c1c(-c2c(Cl)cccc2Cl)noc1C | inactive | inactive | inactive | inactive | 90% (active) | 42% (active) | inactive | inactive | inactive | inactive | inactive | inactive | 27.3% (active) | inactive | inactive | inactive |  |  |  | 
COc1cccc2cc(C(N)=O)/c(=N\NC(=O)c3ccccc3)oc12 | inactive | inactive | inactive | inactive | 73% (active) | 44% (active) | inactive | inactive | inactive | inactive | inactive | inactive | 40.1% (active) | inactive | inactive | inactive |  |  |  | 
CCn1c(=N)n(CC(=O)c2ccc(Br)s2)c2ccccc21 | inactive | inactive | inactive | inactive |  |  | inactive | inactive |  | inactive | inactive | inactive |  | inactive | inactive | inactive | inactive | inactive | 59% (active) | inactive
CC(COc1ccccc1)N1CCC(CO)(Cc2ccccc2)CC1 (stereo unspecified) | inactive | inactive | inactive | inactive | 96% (active) |  | inactive | inactive | inactive | inactive | inactive | inactive | 22.9% (active) | inactive | inactive | inactive | inactive |  |  | 
COCCn1c(SCc2ccc(OC)c(F)c2)nc2ccccc2c1=O | inactive | inactive | inactive | inactive | 95% (active) |  | inactive | inactive | inactive | inactive | inactive | inactive | 16.1% (active) | inactive | inactive | inactive | inactive |  |  | 
Fc1ccc(-n2cc(CNCCc3ccncc3)c(-c3ccccc3Cl)n2)cc1 | inactive | inactive | inactive | inactive |  |  | inactive | inactive | inactive | inactive | inactive | inactive |  | inactive | inactive | inactive | inactive | inactive |  | inactive
